{
  "source": "the supplement of paper PMC11060735",
  "note": "Counter-ions that a name gives are not always drawn. ± gives the standard deviation of the averaged measurements. In all, about 1,800 compounds were measured (“GFP- (p16Ink4a-) cell count relative to negative-control wells”: median about 0.99, lowest 2% from about 0.5 on). Shown is part of a subset that was picked to be rich in the lowest values.",
  "data": [
    {"system": "mouse p16Ink4a+/- lung fibroblasts (INKBRITE, bleomycin-injured)", "assay": "GFP- (p16Ink4a-) cell count relative to negative-control wells (fold of vehicle); higher = more p16Ink4a- cells surviving", "conditions": "1 µM; 3 days", "values": [
      {"smiles": "C/C(=C\\c1csc(C)n1)[C@@H]1C[C@@H]2O[C@@H]2CCC[C@H](C)[C@H](O)[C@@H](C)C(=O)C(C)(C)[C@@H](O)CC(=O)O1", "note": "[Epothilone A]", "GFP-": 0.423},
      {"smiles": "C=C1C[C@@H]2[C@H](CC[C@]3(C)C(=O)CC[C@@H]23)[C@@]2(C)C=CC(=O)C=C12", "note": "[Exemestane]", "GFP-": 1.13},
      {"smiles": "C/C(=C\\c1csc(C)n1)[C@@H]1C[C@@H]2O[C@]2(C)CCC[C@H](C)[C@H](O)[C@@H](C)C(=O)C(C)(C)[C@@H](O)CC(=O)O1", "note": "[Epothilone B, Patupilone]", "GFP-": 1.03},
      {"smiles": "CC(=O)Nc1ccc(OC[C@](C)(O)C(=O)Nc2ccc([N+](=O)[O-])c(C(F)(F)F)c2)cc1", "note": "[Andarine]", "GFP-": 1},
      {"smiles": "CCOC(=O)c1cncn1C(C)c1ccccc1", "note": "(stereo not given) [Etomidate]", "GFP-": 1.09},
      {"smiles": "CNCC(=O)c1ccc(O)c(O)c1", "note": "[Adrenolone Hydrochloride]", "GFP-": 1.05},
      {"smiles": "O=[N+]([O-])/C=C/c1ccc2c(c1)OCO2", "GFP-": 1.03},
      {"smiles": "O=C(O)CNC(=O)c1c(O)c2ccccc2n(Cc2ccccc2)c1=O", "GFP-": "1.07 ± 0.046"},
      {"smiles": "C[C@H]1CNCCc2ccc(Cl)cc21", "note": "[Lorcaserin]", "GFP-": 1.02},
      {"smiles": "CC(C)[C@]12O[C@H]1[C@@H]1O[C@]13[C@]1(O[C@H]1C[C@H]1C4=C(CC[C@@]13C)C(=O)OC4)[C@@H]2O", "note": "[Triptolide]", "GFP-": 0.366},
      {"smiles": "C[C@H]1CCC/C=C/[C@@H]2C[C@H](O)C[C@H]2[C@H](O)/C=C/C(=O)O1", "note": "[Brefeldin A]", "GFP-": 0.4},
      {"smiles": "Cc1sc2c(c1C)C(c1ccc(Cl)cc1)=N[C@@H](CC(=O)Nc1ccc(O)cc1)c1nnc(C)n1-2", "GFP-": "0.844 ± 0.048"},
      {"smiles": "Cc1ccc(-n2nccn2)c(C(=O)N2CCN(c3nc4cc(Cl)ccc4o3)CC[C@H]2C)c1", "note": "[Suvorexant]", "GFP-": 1.13},
      {"smiles": "CN(C)[C@@H]1C(=O)C(C(N)=O)=C(O)[C@@]2(O)C(O)=C3C(=O)c4c(O)cccc4[C@@](C)(O)[C@H]3C[C@@H]12", "note": "[Tetracycline]", "GFP-": 1.07},
      {"smiles": "CN1C(=O)CCS(=O)(=O)C1c1ccc(Cl)cc1", "note": "(stereo not given) [Chlomezanone, Chlormezanone]", "GFP-": 1.03},
      {"smiles": "Oc1nc2ccc(Cl)cc2c(N[C@@H]2CN3CCC2CC3)c1-c1nc2ccccc2[nH]1", "GFP-": 0.944},
      {"smiles": "CC(C)NCC(O)c1ccccc1Cl", "note": "(stereo not given) [Clorprenaline]", "GFP-": 1.02},
      {"smiles": "CO[C@H]1CCC(O[C@H]2C[C@H]([C@]3(C)CC[C@]4(C[C@H](O)[C@@H](C)[C@@H]([C@@H](C)/C=C(\\C)C(=O)[C@H](C)C[C@H](C)C(=O)O)O4)O3)O[C@]3(O[C@@H]([C@H]4O[C@@](O)(CO)[C@H](C)C[C@@H]4C)C[C@@H]3C)[C@@H]2C)O[C@@H]1C", "note": "(stereo not given in full) [Nanchangmycin]", "GFP-": 0.412},
      {"smiles": "C[C@@H]1CC[C@@]2(OC1)O[C@H]1C[C@H]3[C@@H]4CC=C5C[C@@H](O[C@@H]6O[C@H](CO)[C@@H](O[C@@H]7O[C@@H](C)[C@H](O)[C@@H](O)[C@H]7O)[C@H](O)[C@H]6O[C@@H]6O[C@@H](C)[C@H](O)[C@@H](O)[C@H]6O)CC[C@]5(C)[C@H]4CC[C@]3(C)[C@H]1[C@@H]2C", "note": "[Dioscin]", "GFP-": 1.03},
      {"smiles": "C/C=C(\\C)C(=O)N[C@@H](c1ccccc1)[C@@H](O)C(=O)O[C@H]1C[C@@]2(O)[C@@H](OC(=O)c3ccccc3)[C@@H]3[C@]4(OC(C)=O)CO[C@@H]4C[C@H](O)[C@@]3(C)C(=O)[C@H](OC(C)=O)C(=C1C)C2(C)C", "note": "[Cephalomannine]", "GFP-": 0.683},
      {"smiles": "C1=C2CCCN[C@H]2[C@@H]2C[C@H]1[C@H]1CCCCN1C2", "note": "[Aloperine]", "GFP-": 0.98},
      {"smiles": "COc1ccc(C(=O)N2CCCC2=O)cc1", "note": "[Aniracetam]", "GFP-": 0.968},
      {"smiles": "CC[C@@H]1[C@@H](C)O[C@@](O)([C@@H](C)[C@H](O)[C@H](C)[C@H]2OC(=O)/C=C/C=C/[C@H](C)[C@H]([C@@H](C)[C@@H](O)[C@H](C)[C@@]3(O)C[C@@H](O[C@H]4C[C@H](O)[C@H](O)[C@H](C)O4)[C@H](CC)[C@@H](C)O3)OC(=O)/C=C/C=C/[C@H]2C)C[C@H]1O[C@H]1C[C@H](O)[C@H](O)[C@H](C)O1", "note": "[Elaiophylin]", "GFP-": 0.414},
      {"smiles": "CCNC(=O)C[C@@H]1N=C(c2ccc(Cl)cc2)c2cc(OC)ccc2-n2c(C)nnc21", "GFP-": "1.04 ± 0.19"},
      {"smiles": "C[C@@H]1[C@H](O)[C@@H](C)/C=C/C=C/CC/C=C/C=C/C=C/C=C/[C@H](O[C@H]2O[C@@H](C)[C@H](O)[C@@H](N)[C@H]2O)C[C@@H]2O[C@](O)(C[C@@H](O)[C@H](O)CC[C@@H](O)C[C@@H](O)C[C@@H](O)CC(=O)O[C@H]1C)C[C@H](O)[C@H]2C(=O)O", "note": "[Nystatin (Fungicidin)]", "GFP-": 0.951},
      {"smiles": "CCOc1ccccc1-n1c(C(C)N2CCN(C(=O)COc3ccc(Cl)cc3)CC2)nc2ccccc2c1=O", "note": "(stereo not given) [Erastin]", "GFP-": 0.31},
      {"smiles": "CCN(CC)C(=O)c1ccc(C2=CC3(CCNCC3)Oc3cccc(O)c32)cc1", "GFP-": 0.95},
      {"smiles": "CN1[C@@H]2CC[C@H]1C[C@@H](OC(=O)C(CO)c1ccccc1)C2", "note": "(stereo not given in full) [Atropine]", "GFP-": 0.843},
      {"smiles": "CCCN1CCO[C@H]2c3cc(O)ccc3OC[C@@H]21", "GFP-": 1.04},
      {"smiles": "CCc1c(C(=O)C(N)=O)c2c(OCC(=O)O)cccc2n1Cc1ccccc1", "note": "[Varespladib]", "GFP-": 1.27}
    ]}
  ]
}
